Source: PubChem BioAssay AID1233 (SRMLSC, 2008)
Entries with a potency or affinity are not part of this list.

The molecules below were run against HMG-CoA reductase [Enterococcus faecalis] (UniProt Q9FD70) (assay: inhibitors of E. faecalis class II HMGR, confirmation, biochemical, Enterococcus faecalis (AID 1233;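 further: 0% = full reaction carrier wells and 100% = background wells lacking mevalonate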)). Conditions: purified E. faecalis HMGR, NADPH absorbance 340 nm kinetics; series mostly up to 100 µM; inhibition: at the top concentration.

inhibition, inactive:
Cc1cc2cccc(C)c2nc1SCC(=O)NNC(=O)c1ccco1 -7.68%, CC1=C(C)C(=O)C(N2CCOCC2)=CC1=O -4.26%, Cc1nc(SCC(=O)N2CC(=O)Nc3ccccc32)c2c(C)c(C)sc2n1 -5.79%, Cc1ccc(CN(C)CC(=O)Nc2ccc3c(c2)CCC3)cc1 -4.12%, CSc1nc(-c2ccc(C)cc2)nc(C(Cl)Cl)n1 -3.82%, CN(C)CCCNC(=O)c1cc(C(=O)C2CCCCC2)c[nH]1 -3.15%, CCN(CCNCC(O)COCc1ccc(Cl)cc1)c1cccc(C)c1 (stereo not drawn) -8.18%, CC(C(=O)NC1CCCc2ccccc21)N1CCN(c2ccc(F)cc2)CC1 (stereo not drawn) -4.6%, O=C(CNC(=O)c1ccccc1)N/N=C/c1cccs1 0.73%, CCCC(=O)NC(=S)Nc1ccc(Cl)cn1 -3.35%, COC(=O)c1cc(NC(=O)CSc2nnc(N)s2)ccc1Cl -0.91%, CC[n+]1c(C)n(-c2ccccc2)c2ccc(C(=O)OC)cc21 -3.04%, ON/C=N/C(=S)Nc1ncc(C(F)(F)F)cc1Cl -7.37%, O=C(CSc1nc(-c2ccccc2)cs1)N1CCc2ccccc21 -6.01%, Cn1cnnc1Sc1ccc(C(=O)OCC(=O)NC2CC2)cc1[N+](=O)[O-] -7.72%, O=C(NCC1CCCO1)c1ccc(Cl)c(F)c1F (stereo not drawn) -2.73%, COc1ccccc1C(=O)NNC(=O)c1ccc(NC(=O)c2ccccc2)cc1 -6.29%, Cc1ccc(C(C(=O)NC(C)(C)C)N(Cc2ccc3c(c2)OCO3)C(=O)c2ccc(CN3CCOCC3)o2)o1 (stereo not drawn) -7.02%, CSc1ccc(C2CC(=O)Nc3nc(SC)[nH]c(=O)c32)cc1 (stereo not drawn) -0.1%, C=CCOc1ccc(Br)cc1CNC(C)(C)C -2.42%, Cn1nnnc1SCC(=O)c1ccc(Br)s1 0.87%, Cc1cccc(/C=N/NC(=O)c2cc(-c3cccnc3)nc3c2c(C)nn3-c2ccccc2)c1 -4.78%, COc1ccc(/C=C/C(=O)NC(=S)NNC(=O)c2cccnc2)cc1OC -3.52%, COc1ccc(C(=O)/C=C/c2ccc(N3CCCCC3)c([N+](=O)[O-])c2)c(OC)c1 -3.89%, COc1ccc(C(=O)Nc2ccc(NC(=O)c3cnccn3)cn2)cc1 -20.1%, O=C1CC(=O)N(Cc2ccco2)C(=S)N1 -2.11%, CN(C1CCCC1)C1CCN(C(=O)CNC(=O)/C=C/c2ccccc2)CC1 -3.48%, O=C(Nc1ccc(S(=O)(=O)Nc2ccccc2)cc1)C1COc2ccccc2O1 (stereo not drawn) -3.81%, O=C1NC(=O)/C(=C/C(=O)N2CCOCC2)S1 -3.27%, CN(C(=O)COc1ncnc2c1cnn2-c1ccccc1)C1CCCCC1 -1.4%, COc1ccc(NCc2nnc(SCCN3CCCCC3)n2-c2ccc(C)cc2)cc1 -4.43%, CN(Cc1nc(-c2cnccn2)no1)C1CC(C)(C)NC(C)(C)C1 -4.08%, CCOC(=O)Cc1csc(NC(=O)COc2cccc(C)c2)n1 -3.23%, CS(=O)(=O)N1CCc2cc(S(=O)(=O)N3CCCCC3)ccc21 -0.68%, CCCCOC(=O)c1nc[nH]c1C(=O)OCCCC -4.01%, COc1ccccc1N(CC(O)CN(c1ccccc1)S(C)(=O)=O)S(=O)(=O)c1ccccc1 (stereo not drawn) 0.06%, CN(C)c1ccc(P(=O)(OCc2ccccc2)C(O)c2ccncc2)cc1 (stereo not drawn) -0.24%, COC(c1ccccc1)c1nnc(CCC(=O)NCCC(C)C)o1 (stereo not drawn) -0.95%
